Test systems include KIT-autoinhibited; KIT; LATS1; LATS2; LCK; LIMK1; LIMK2; LRRK2; LTK; LYN; MAK; MAP3K15; MAP3K1; MAP3K2; MAP3K3.
Common to all, as to settings: concentration: 1 μM, replicates: in singlicate; n = 1
In a further test the test system is T1, JNK2.
T1 construct: gene MAPK9

The subject of another test is T2, JNK3.
T2 construct: gene MAPK10

A further test relates to T3, LKB1.
T3 construct: gene STK11

The subject of the next test is T4, LOK.
T4 construct: gene STK10

Another test deals with T5, LZK.
T5 construct: gene MAP3K13

The structures appear in SMILES notation.

The text below walks through data of PMC5540273 (PLoS ONE, 2017).
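Also: KINOMEscan kinase panel screen.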

With `COc1cc2ncn(-c3cc(OCc4ccc(S(C)(=O)=O)cc4)c(C(N)=O)s3)c2cc1OC` [GW869979], the “%Inh” value in the test with JNK2 is on record as 18%; in the test with JNK3, 18%; in the test on KIT-autoinhibited, 21%; in the test on KIT, 0%; with LATS1, 0%; in the test with LATS2, 39%. For the same compound, the “%Inh” value with LCK was 12%; in the test with LIMK1 it was 11%; in the test with LIMK2, 16%; with LKB1 it was 25%; in the test on LOK, 20%; with LRRK2, 29%. Moreover, the “%Inh” value in the test with LTK came to 0%; in the test on LYN it was 26%; with LZK, 3%; in the test with MAK, 0%; in the test with MAP3K15, 0%; in the test on MAP3K1, 8%. The “%Inh” value was 9% in the test on MAP3K2 and 0% in the test on MAP3K3.

As for `COc1cc2nccc(Nc3cccc(Oc4ccccc4)c3)c2cc1OC.Cl` [GW284543], the “%Inh” value in the test with JNK2 was found to be 31%; in the test with JNK3 it was 0%; in the test with KIT-autoinhibited it was 0%; with KIT, 15%; with LATS1, 10%; in the test on LATS2, 0%. The “%Inh” value in the test on LCK is 51%; with LIMK1, 0%; with LIMK2, 0%; with LKB1, 0%; with LOK, 0%; with LRRK2, 48%. The “%Inh” value in the test on LTK was 0%; with LYN, 0%; in the test on LZK, 0%; in the test with MAK, 12%; in the test on MAP3K15, 0%; in the test with MAP3K1, 0%. For the same compound, the “%Inh” value with MAP3K2 and in the test with MAP3K3 was 0% in each case.

As for `O=C(NCCNc1ccnc(Nc2ccc(F)cc2)n1)Nc1ccc2c(c1)OCO2` [GSK1379882], the “%Inh” value was 10% in the test on JNK2; 3% with JNK3; 0% with KIT-autoinhibited; 34% in the test with KIT; 0% with LATS1; 17% with LATS2. Further, the “%Inh” value in the test on LCK was found to be 0%; with LIMK1 it was 0%; with LIMK2 it was 0%; in the test with LKB1 it was 25%; with LOK, 0%; with LRRK2, 0%. The “%Inh” value worked out at 0% in the test on LTK; 0% with LYN; 0% in the test with LZK; 30% with MAK; 0% in the test with MAP3K15; 1% with MAP3K1. The “%Inh” value in the test on MAP3K2 and in the test with MAP3K3 was 0% each time.

As for `CCC(=O)c1c(-c2ccccc2)c2cc(Cl)ccc2c(=O)n1Cc1cc(S(C)(=O)=O)n(CCC(C)(C)O)n1`, the “%Inh” value with JNK2 was 99.9%; with JNK3, 99.9%; in the test on KIT-autoinhibited, 0%; with KIT it was 11%; in the test with LATS1, 31%; in the test on LATS2 it was 17%. Besides, the “%Inh” value turned out to be 13% in the test on LCK; 0% in the test with LIMK1; 16% in the test with LIMK2; 3% in the test with LKB1; 16% in the test on LOK; 6% in the test with LRRK2. Besides, the “%Inh” value in the test with LTK is 6%; with LYN it was 18%; in the test on LZK it was 13%; with MAK, 2%; in the test with MAP3K15, 43%; in the test with MAP3K1, 3%. Also, the figures for the “%Inh” value in the test with MAP3K2 and in the test on MAP3K3 were 21% and 37%, respectively.

As for `Nc1ncnc2c1ncn2-c1cccc2ccccc12` [SKF-97184], the “%Inh” value in the test with JNK2 is 0%; with JNK3, 0%; in the test with KIT-autoinhibited, 20%; in the test with KIT it was 8%; with LATS1, 18%; in the test on LATS2, 0%. Besides, the “%Inh” value in the test with LCK is reported as 0%; in the test on LIMK1, 0%; in the test with LIMK2, 0%; in the test with LKB1 it was 92.8%; in the test with LOK, 3%; with LRRK2 it was 4%. The “%Inh” value amounted to 0% in the test on LTK; 15% with LYN; 34% in the test on LZK; 30% in the test with MAK; 9% in the test on MAP3K15; 5% with MAP3K1. For the same compound, the “%Inh” value with MAP3K2 was found to be 18%; in the test on MAP3K3, 0%.

On to `Nc1ncnc2c1ncn2-c1cccc(F)c1` [SKF-97560], for which the “%Inh” value in the test on JNK2 is listed as 18%; with JNK3, 36%; in the test on KIT-autoinhibited it was 25%; in the test on KIT it was 39%; with LATS1 it was 0%; in the test with LATS2, 42%. For the same compound, the “%Inh” value in the test with LCK amounted to 20%; in the test on LIMK1, 20%; in the test with LIMK2, 22%; with LKB1, 4%; in the test with LOK it was 0%; with LRRK2, 31%. The “%Inh” value in the test with LTK is 0%; with LYN it was 0%; in the test with LZK, 13%; in the test with MAK, 0%; in the test with MAP3K15, 0%; in the test on MAP3K1 it was 16%. Also, the “%Inh” value in the test on MAP3K2 is 3%; in the test with MAP3K3 it was 5%.

Consider `Cc1cc(Nc2nc(-c3cccc(C)n3)nc3ccccc23)ccn1` [GW872411], for which the “%Inh” value in the test on JNK2 came out at 14%; with JNK3, 0%; in the test with KIT-autoinhibited it was 2%; with KIT it was 0%; in the test with LATS1, 0%; with LATS2, 0%. Further, the “%Inh” value in the test on LCK, in the test on LIMK1, in the test on LIMK2, with LKB1, with LOK and in the test on LRRK2 was 0% each time. Further, the “%Inh” value in the test on LTK, with LYN, in the test with LZK, in the test on MAK, in the test with MAP3K15 and with MAP3K1 was 0% in each case. The “%Inh” value in the test on MAP3K2 and in the test with MAP3K3 was 0% each time.

Turning to `COc1cc2ncn(-c3cc(OCc4ccncc4Br)c(C(N)=O)s3)c2cc1OC` [GW854278], the “%Inh” value with JNK2 is reported as 5%; with JNK3 it was 5%; with KIT-autoinhibited, 5%; with KIT, 24%; in the test with LATS1 it was 22%; in the test with LATS2, 0%. The “%Inh” value is 25% with LCK; 0% with LIMK1; 8% in the test with LIMK2; 0% with LKB1; 87% with LOK; 0% with LRRK2. The “%Inh” value with LTK came to 7%; with LYN, 4%; in the test with LZK, 0%; with MAK, 2%; in the test with MAP3K15, 0%; with MAP3K1, 65%. The “%Inh” value was found to be 20% in the test with MAP3K2 and 1% in the test on MAP3K3.

Turning to `Nc1n[nH]c2ncc(-c3ccccc3)cc12` [SB-517081], the “%Inh” value was determined as 14% in the test on JNK2; 5% in the test on JNK3; 13% in the test on KIT-autoinhibited; 83% in the test with KIT; 0% in the test with LATS1; 0% with LATS2. The “%Inh” value is given as 7% with LCK; 0% with LIMK1; 9% in the test on LIMK2; 0% in the test with LKB1; 0% in the test with LOK; 0% with LRRK2. Moreover, the “%Inh” value in the test with LTK is 0%; in the test on LYN it was 0%; in the test on LZK, 0%; in the test on MAK it was 17%; with MAP3K15, 0%; in the test with MAP3K1 it was 6%. Further, the “%Inh” value in the test with MAP3K2 was determined as 15%; in the test with MAP3K3, 0%.

Turning to `Cc1ccc(Oc2ccc(Nc3ncnc4cc[nH]c34)cc2C)cn1`, the “%Inh” value is given as 44% in the test with JNK2; 57% in the test with JNK3; 12% in the test on KIT-autoinhibited; 16% in the test with KIT; 26% with LATS1; 44% in the test with LATS2. The “%Inh” value in the test on LCK is on record as 3%; in the test with LIMK1, 4%; with LIMK2, 0%; in the test on LKB1 it was 11%; in the test with LOK, 1%; in the test with LRRK2 it was 0%. Besides, the “%Inh” value in the test on LTK was found to be 0%; in the test with LYN it was 0%; in the test on LZK, 40%; in the test on MAK, 25%; with MAP3K15, 38%; in the test with MAP3K1 it was 0%. The “%Inh” value with MAP3K2 was 4%; in the test with MAP3K3, 30%.

As for `COc1ccc(-c2coc3ccc(-c4nnc(SCc5cccc(C#N)c5)o4)cc23)cc1`, the “%Inh” value was found to be 17% in the test with JNK2; 14% with JNK3; 1% with KIT-autoinhibited; 21% in the test on KIT; 29% in the test with LATS1; 11% in the test on LATS2. For the same compound, the “%Inh” value in the test with LCK is recorded as 11%; with LIMK1, 26%; in the test with LIMK2 it was 0%; in the test on LKB1 it was 0%; in the test with LOK, 4%; in the test on LRRK2 it was 0%. For the same compound, the “%Inh” value with LTK is 0%; in the test on LYN, 0%; with LZK, 9%; in the test on MAK, 36%; in the test with MAP3K15 it was 0%; in the test with MAP3K1, 7%. The figures for the “%Inh” value in the test on MAP3K2 and in the test on MAP3K3 were 24% and 12%, respectively.
